From PubChem BioAssay AID504840 (Johns Hopkins Ion Channel Center, 2011)
In all, about 1,500 compounds went through this assay and about 890 (59%) were called active. So high a share suggests a set chosen from earlier hits. Not all results are given here. Potency and affinity values are given separately. A number with no mark means an inactive call.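 How the source made its calls: active means inhibition of the choline-evoked signal at any tested dose together with a fitted dose-response curve; inactive means no inhibition at any dose or no curve.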

Biological target: High affinity choline transporter 1 (Homo sapiens) (UniProt Q9GZV3)
Sequence (Q9GZV3 whole entry, looked up): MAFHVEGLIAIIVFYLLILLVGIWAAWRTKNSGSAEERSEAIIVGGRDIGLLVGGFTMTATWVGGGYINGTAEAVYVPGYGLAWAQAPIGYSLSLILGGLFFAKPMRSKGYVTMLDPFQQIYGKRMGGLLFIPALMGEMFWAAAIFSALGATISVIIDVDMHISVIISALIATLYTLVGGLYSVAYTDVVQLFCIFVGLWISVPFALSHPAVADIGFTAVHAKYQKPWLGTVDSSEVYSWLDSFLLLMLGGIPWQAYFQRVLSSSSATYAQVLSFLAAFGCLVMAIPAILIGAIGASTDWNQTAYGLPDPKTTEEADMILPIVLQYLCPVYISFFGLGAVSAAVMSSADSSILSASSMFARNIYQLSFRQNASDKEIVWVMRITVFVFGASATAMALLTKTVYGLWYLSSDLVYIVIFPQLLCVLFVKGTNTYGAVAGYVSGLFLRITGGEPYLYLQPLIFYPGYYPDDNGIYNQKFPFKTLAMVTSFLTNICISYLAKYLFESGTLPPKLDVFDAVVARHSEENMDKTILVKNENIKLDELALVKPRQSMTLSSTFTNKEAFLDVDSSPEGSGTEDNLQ
Experiment: CHT inhibitors, dose response, cell-based, 5-point CRC, membrane potential dye (AID 504840);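 further: 0% = buffer-only response and 100% = EC90 choline response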
Conditions: HEK293-CHT, choline-induced depolarization, CHT with LV-to-AA double alanine mutation; series mostly up to 37 µM; inhibition: at the top concentration

Point of comparison: `CCc1ccc(S(=O)(=O)c2n[nH]n3c2nc(=O)c2ccccc23)cc1`, “inhibition” value 40%. Against it:
- OCC1OC(n2cnc3c(NC4CCCCC4)ncnc32)C(O)C1O (configuration not stated) — higher, 46.6%
- CC(=O)c1ccc(Nc2nc(NCCO)nc(OC(C(F)(F)F)C(F)(F)F)n2)cc1 — lower, 23.8%
- CC1CCN(CCCNC(=O)CN2C(=O)CSc3ccc(S(=O)(=O)N4CCCCC4)cc32)CC1 — higher, 53.7%
- CCCCN(C)CCNC(=O)CN1C(=O)CSc2ccc(S(=O)(=O)N3CCCC3)cc21 — higher, 52.2%
- Cc1ccc(-c2csc3ncnc(-n4cnc5ccccc54)c23)cc1 — higher, 85%
- Cc1ccc(-c2csc3ncnc(N4CCN(C)CC4)c23)cc1C — higher, 53.4%
- Cc1ccc(-c2csc3ncnc(-n4nnc5ccccc54)c23)cc1 — higher, 57.5%
- O=C(O)CCN1C(=O)CC(N2C(=O)/C(=C/c3ccc(Cl)cc3)SC2=S)C1=O (configuration not stated) — higher, 49.9%
- COc1ccc(-c2csc3ncnc(NCCCO)c23)cc1 — higher, 52.9%
- CCCNC(=O)N1CCCC(C(=O)c2cccc(Cl)c2)C1 (configuration not stated) — lower, 6.87%
- CCOC(=O)Cc1csc(N/C(=N/S(=O)(=O)c2ccc(F)cc2F)c2ccccc2)n1 — lower, 11%
- Cc1cc(O)ccc1NS(=O)(=O)c1ccc2c3c(cccc13)C(=O)N2 — lower, 38.9%
- CC1Cc2ccccc2N1C(=O)COC(=O)c1ccc(O)cc1 (configuration not stated) — lower, 24.7%
- CC[C@H](CO)Nc1nc(Nc2cccc(Cl)c2)c2ncn(C(C)C)c2n1 — lower, 33.4%
- COc1cc2c(cc1OC)/C(=C/C(=O)c1ccccc1F)NCC2 — higher, 49.9%
- CCCCCn1c(=O)c(F)cn(Cc2ccc(OC)c([N+](=O)[O-])c2)c1=O — higher, 58.7%
- Cn1c(-c2ccccc2)cnc1SCc1nc2ccccc2c(=O)[nH]1 — lower, 30.3%
- N#Cc1ccccc1COC(=O)c1cccnc1N — higher, 41.7%
- CC1=C(C(=O)NC(C)C)C2(CCC(C)CC2)OC1=O (configuration not stated) — lower, -0.294%
- O=C1/C(=C/c2ccc(F)cc2)SC(=S)N1NS(=O)(=O)c1ccccc1 — higher, 40.3%
- CCOc1ccc(/C=C2\SC(=S)N(NS(=O)(=O)c3ccc(C)cc3)C2=O)cc1OC — higher, 72.1%
- COc1cc(C=O)ccc1OCCOCCOc1ccccc1Cl — lower, 22.1%
- COc1ccc(/C=C2/SC(=S)N(NS(=O)(=O)c3ccccc3)C2=O)cc1 — higher, 41.8%
- Cc1ccc(C(=O)Nc2cccc(C(F)(F)F)c2)cc1NC(=O)c1csc(-c2ccncc2)n1 — lower, 21.5%
- CCOc1ncccc1C(=O)NCC1COc2ccccc2O1 (configuration not stated) — lower, 15.3%
- Cc1ccc(NC(=O)COC(=O)CN2C(=O)COc3ccccc32)cc1 — higher, 56.4%
- CC1(C)CC2CC(C)(CN2C(=O)CCCN2C(=O)c3ccccc3C2=O)C1 (configuration not stated) — higher, 53.6%
- Cc1ccc2nc(-c3ccccc3)cc(C(=O)NCCCn3ccnc3)c2c1 — higher, 63%
- Cc1c(CCC(=O)NCCCn2ccnc2)c(=O)oc2c(C)c3occ(C(C)(C)C)c3cc12 — higher, 76.5%
- CCOc1cccc(-c2nn(-c3ccccc3)cc2/C=C(/C#N)C(=O)NCCCn2ccnc2)c1 — lower, 28.6%
- O=C(O)c1ccc(N/N=C/c2cn(-c3ccccc3)nc2-c2cccs2)cc1 — higher, 55.5%
- COc1ccc(/C(O)=C2/C(=O)C(=O)N(c3ccccn3)C2c2cccc(Cl)c2)cc1 (configuration not stated) — lower, 37.6%
- O=C(NC1CC1)C1=C[C@H](c2csc3ccccc23)C[C@H](OCc2ccc(CO)cc2)O1 — lower, -0.201%
- O=C(Nc1ccc(OCc2ccccc2)cc1)Nc1ccccc1C(=O)NCCCN1CCOCC1 — lower, 37.1%
- CSc1ccccc1C(=O)NCCS(=O)(=O)N1CCN(c2ccc(F)cc2)CC1 — higher, 53.1%
- O=C(Nc1ccccc1C(=O)NCCCn1ccnc1)c1ccc(Cl)cc1Cl — higher, 53.8%
- C=CCn1c(SC2CCOC2=O)nc2scc(C3CC3)c2c1=O (configuration not stated) — higher, 51%
- COc1ccc(OCC(=O)NC(=S)Nc2ccccc2F)cc1 — lower, 12.5%
- CN(C)CCOC(=O)Cc1ccc(Cl)cc1 — lower, 22.7%
- CN(Cc1ccccc1)C(=O)COC(=O)COc1ccc(C#N)cc1 — higher, 44.2%
- Cc1sc2nc(SCCN(C)C)n(-c3ccccc3)c(=O)c2c1-c1ccc(F)cc1 — higher, 57.2%
- CCCCOc1cccc(C(=O)NNC(=S)NC2CCCCC2)c1 — higher, 49%
- Oc1ccc(Oc2ncc(Cl)cc2Cl)cc1 — higher, 41.6%
- CSCCC(NC(=O)c1ccccc1)C(=O)Nc1ccc(C)cc1 (configuration not stated) — lower, -7.83%
- O=C(C[n+]1cccc2ccccc21)c1ccc(Cl)cc1 — lower, 31.1%
- CC(C)Cc1csc(NC(=O)c2ccc(Br)cc2)c1C(=O)O — lower, 35.9%
- CC(C)c1c(C(=O)N/N=C/c2cccc(OCc3ccc(F)cc3)c2)nnn1-c1nonc1N — lower, 4.16%
- CCCOP(=O)(c1ccc(N(C)C)cc1)C(O)c1ccc(Br)cc1 (configuration not stated) — lower, -9.68%
- CCN1CCN(CC(=O)Nc2ccc(S(=O)(=O)N3C(C)CCCC3C)cc2)CC1 (configuration not stated) — higher, 76.4%
- O=C(NNS(=O)(=O)c1ccc([N+](=O)[O-])cc1)c1ccc2ccccc2c1O — lower, 36.4%
- O=C(CCN1C(=O)/C(=C\c2cccc(Br)c2)SC1=S)NCCCN1CCOCC1 — higher, 41.5%
- S=c1nc(-c2ccco2)[nH][nH]1 — higher, 44.5%
- O=C(NC(=S)NNC(=O)[C@H]1C[C@@H]1c1ccccc1)c1cccc(F)c1 — higher, 57.1%
- Cc1csc2c(N3CCN(C(=S)Nc4ccc(C(F)(F)F)cc4)CC3)ncnc12 — lower, 36.7%
- CCCN1CCN(C(=S)Nc2ccc3nc(N4CCN(CC)CC4)cc(C)c3c2)CC1 — higher, 71.7%
- CCN1CCN(c2cc(C)c3cc(NC(=S)N4CCC5(CC4)OCCO5)ccc3n2)CC1 — higher, 61%
- O=c1c2c(C(F)(F)F)cc(C(F)(F)F)nc2[nH]n1-c1ccccc1 — higher, 54.5%
- CCN(CC)CCCN(C(=O)c1ccc(OC)cc1)c1nc(-c2ccc(OC)cc2)cs1 — higher, 41.3%
- CCCCCc1cc(=O)oc2c(C(CCN(CC)CC)c3cc(OC)c(OC)c(OC)c3)c(OC)cc(OC)c12 (configuration not stated) — lower, 36.1%
- COc1cccc(C(=O)NN/C(C)=C/C(=O)C(F)(F)C(F)(F)C(F)(F)F)c1 — higher, 43.2%
- CSC(SC)=C(C#N)C(=O)c1ccccc1 — higher, 94.9%
- O=C1ON=C(c2ccccc2)/C1=C/c1ccco1 — higher, 58.5%
- C/C(Cl)=C\Cn1c(O)c(N=O)c2ccccc21 — higher, 51.9%
- CC(NS(=O)(=O)OCC(Cl)(Cl)Cl)c1ccc(Br)cc1 (configuration not stated) — higher, 41.1%
- COc1ccc(S(=O)(=O)N2CCN(CCc3ccccc3)CC2)c(OC)c1 — higher, 50.7%
- O=C1CCN(CCc2ccccc2)CCN1CCSc1ccccc1 — higher, 41.9%
- O=S(=O)(c1ccc(F)c(F)c1)N1CCN(CCc2ccccc2)CC1 — higher, 48.3%
- CC(C)(C)Nc1nc(Cl)nc(N(C#N)CN2C(=O)c3ccccc3S2(=O)=O)n1 — higher, 54.5%
- Cc1ccc(SC(CC(=O)c2ccc(C(C)(C)C)cc2)C(=O)O)cc1 (configuration not stated) — higher, 48.9%
- COc1ccc(N(CCCN2C(=O)c3cccc4cccc(c34)C2=O)C(=O)c2ccncc2)cc1 — lower, 27.8%
- O=C(NN1C(=O)/C(=C/c2cccc(O)c2)SC1=S)c1ccccc1O — lower, 10.2%
- O=C(O)c1ccc(/C=C2\SC(=S)N(NC(=O)c3ccc(Br)cc3)C2=O)cc1 — higher, 47.5%
- CC1CC(C)(C)N(C(=O)CN2C(=O)c3ccccc3C2=O)c2ccccc21 (configuration not stated) — lower, 35.4%
- Oc1c(Br)cc(/C=N/NC(=S)NCc2ccco2)cc1Br — lower, 25.4%
- COc1ccc(OCC(=O)N/N=C/C=C/c2ccccc2)cc1 — lower, -4.13%
- CCCOc1ccc(C(=O)NNC(=S)NC(=O)c2ccccc2)cc1 — lower, 23.4%
- COc1ccc(C(=O)NNC(=S)NC(=O)c2ccccc2)cc1 — lower, 29.4%
- CC(C)(C)N/N=C/c1cc(Cl)cc([N+](=O)[O-])c1O — higher, 54.1%
- CCOC(=O)c1ccc2c(c1)[nH]c(=S)n2CC — lower, 36%
- CCCCn1c(=O)n(Cc2cccc(F)c2)c(=O)c2c1ncn2Cc1ccco1 — higher, 68.1%
- N#Cc1nc(Cc2cccc3ccccc23)oc1N1CCOCC1 — lower, 30.9%
- O=C(Cn1ncc2c3ccccc3n(Cc3ccccc3)c2c1=O)NCCCN1CCOCC1 — higher, 51.5%
- Cc1ccccc1-n1nnnc1Sc1nnnn1-c1ccccc1 — lower, 29.9%
- Oc1cccc(-n2nnnc2SCc2ccccc2F)c1 — lower, 32.2%
- C=Cn1cc[n+](CC(=O)c2ccc(Cl)cc2)c1 — higher, 48.6%
- C=Cn1cc[n+](CC(=O)c2ccc(Cl)c(Cl)c2)c1 — higher, 47.2%
- COc1ccc(Cl)cc1NC(=O)C[n+]1cccc(C)c1 — higher, 61.8%
- O=[N+]([O-])c1cc([N+](=O)[O-])c2c(=Nc3ccccc3)n(-c3ccccc3)n(O)c2c1 — lower, 11.3%
- CC1CCC(NC(=O)c2ccc(CS(=O)(=O)Cc3ccccc3F)o2)CC1 (configuration not stated) — higher, 68.8%
- CCCNC(=O)c1ccc(COc2ccc(C)cc2)o1 — lower, 34.9%
- Cc1ccc(C(=O)CCC(=O)NC2CCCC(C)C2C)cc1 (configuration not stated) — lower, 31.5%
- Cc1ccccc1OC(C)C(=O)Nc1ccc(S(=O)(=O)Nc2nccs2)cc1 (configuration not stated) — higher, 43.2%
- CCC(Oc1ccc(C)cc1)C(=O)Nc1ccc(S(=O)(=O)Nc2nccs2)cc1 (configuration not stated) — higher, 68.2%
- CC(NCc1ccc(F)cc1)C(=O)Nc1cc(S(=O)(=O)N2CCCCC2)ccc1Cl (configuration not stated) — lower, 18.6%
- O=C(Nc1ccccc1OC(F)F)c1cccc(S(=O)(=O)N2CCCC2)c1 — lower, 15.9%
- Cc1cc(C)n2nc(SCc3cccc(S(=O)(=O)N(C)C)c3)nc2n1 — lower, 36.9%
- CSc1ccc(C(=O)C2CCCN(C(=O)c3nonc3C)C2)cc1 (configuration not stated) — lower, 30.4%
- CCOC(=O)C1CCCN(C(=O)Cc2c(F)cccc2Cl)C1 (configuration not stated) — lower, 9.71%
- Cc1ccc(SCC2(O)CCN(C(=O)c3ccc(Cl)cc3)CC2)cc1 — lower, 14.9%
- O=C(Cc1ccccc1F)c1ccc(O)cc1O — higher, 51.5%
- O=c1c2ccccc2nc(-c2ccccc2)n1Cc1ccco1 — lower, 22.4%
- Cc1sc(NC(=O)c2ccco2)nc1-c1ccccc1 — higher, 57.1%
- CC1CCCCN1C(=O)c1ccc(C(=O)Nc2ccc(F)cc2)cc1 (configuration not stated) — higher, 50.5%
- O=C(CCc1ccccc1)NNC(=S)NC(=O)c1ccc(Cl)cc1 — lower, 27.5%
- COc1cccc(N2C(=O)N(c3ccccc3)C3CS(=O)(=O)CC32)c1 (configuration not stated) — lower, 23.3%
- CCCCCn1c(=O)[nH]c2cc(C(=O)NCCCN3CCCCC3CC)ccc2c1=O (configuration not stated) — higher, 58.5%
